TDP1 block – qHTS Assay for Inhibitors of Tyrosyl-DNA Phosphodiesterase (TDP1). Tyrosyl-DNA phosphodiesterase 1 (Homo sapiens), Q9NUW8. recombinant TDP1, AlphaScreen DNA substrate cleavage. Potency, µM (doses to about 130 µM), inactives show at the top dose activity change, negative = inhibition, hits mostly inhibitors. hit rate 0.28% among 350,000; note: potency is the fitted concentration of half-maximal effect; % is set by controls: 0 for no effect and ±100 for the full control effect; nearly all actives have a fitted effect of over 40% in size
Target sequence (Q9NUW8 whole entry, looked up): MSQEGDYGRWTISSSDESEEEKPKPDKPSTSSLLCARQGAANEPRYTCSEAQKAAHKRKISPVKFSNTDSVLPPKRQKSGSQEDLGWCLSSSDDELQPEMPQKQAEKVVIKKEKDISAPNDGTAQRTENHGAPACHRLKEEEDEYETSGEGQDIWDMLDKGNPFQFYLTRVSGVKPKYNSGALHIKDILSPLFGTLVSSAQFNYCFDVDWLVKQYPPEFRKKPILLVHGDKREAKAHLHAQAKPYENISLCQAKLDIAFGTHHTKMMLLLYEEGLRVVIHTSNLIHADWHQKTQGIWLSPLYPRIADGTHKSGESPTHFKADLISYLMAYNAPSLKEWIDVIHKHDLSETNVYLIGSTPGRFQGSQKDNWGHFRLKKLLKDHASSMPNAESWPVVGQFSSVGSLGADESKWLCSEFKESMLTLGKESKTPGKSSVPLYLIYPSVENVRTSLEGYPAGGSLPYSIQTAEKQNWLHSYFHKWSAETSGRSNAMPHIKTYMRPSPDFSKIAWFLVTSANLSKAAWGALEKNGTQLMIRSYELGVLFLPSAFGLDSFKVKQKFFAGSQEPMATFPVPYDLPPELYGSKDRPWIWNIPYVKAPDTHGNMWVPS
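Signal: AlphaScreen proximity between streptavidin donor and anti-FITC acceptor beads on intact substrate. Reaction: Tdp1 1 nM, substrate 15 nM final, 5 min RT after 15 min compound preincubation.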
TDP1 cell noCPT – qHTS for Inhibitors of human tyrosyl-DNA phosphodiesterase 1 (TDP1): qHTS in cells in absence of CPT; DT40 Tdp1-/- hTDP1 cells, no CPT, ATP luminescence, 48 h; Potency, µM (titrated, usually from 46.2 µM), for inactives: top-dose activity change, negative = growth inhibition, usual class: inhibitors; hit rate 15% among 420,000; note: potency is the fitted concentration of half-maximal effect; % is set by controls: 0 for no effect and ±100 for the full control effect; nearly all actives have a fitted effect of over 55% in size
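Luminescent ATP content (CellTiter-Glo) served as the growth readout. Knockout chicken DT40 cells expressing human TDP1 were exposed to compounds without camptothecin for a minimum 48 hr at 37 °C.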
TGFb inhibitor – qHTS for Inhibitors of TGF-b. AID 588855, 2011. Potency, µM (series often up to 46.1 µM), inactives show at the highest dose activity, negative = inhibition, hits mostly inhibitors. hit rate 1.2% among 410,000. HepG2 CAGA-GFP TGF-b/SMAD3 reporter, GFP fluorescence, 18 h; TGF-beta stimulated, 500 pg/mL final; note: potency is the fitted concentration of half-maximal effect; % is set by controls: 0 for no effect and ±100 for the full control effect; nearly all actives have a fitted effect of over 65% in size
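Smad-responsive CAGA-GFP expression was quantified in HEPG2 cells exposed to compounds and 500 pg/mL final TGF-beta for 18 h at 37 degrees C; unstimulated wells defined full inhibition.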
TDP1 cell CPT – qHTS for Inhibitors of human tyrosyl-DNA phosphodiesterase 1 (TDP1): qHTS in cells in presence of CPT; chicken DT40 Tdp1-/-;hTDP1 cells + 20 nM CPT, ATP luminescence, 48 h; Potency, µM (titrated, usually from 46.2 µM), without a hit: at the highest dose activity change, negative = growth inhibition, hits mostly inhibitors; hit rate 12% among 420,000; AID 686979, 2013; note: potency is the fitted concentration of half-maximal effect; % is set by controls: 0 for no effect and ±100 for the full control effect; nearly all actives have a fitted effect of over 55% in size
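Chicken DT40 Tdp1-/- cells complemented with human TDP1, 400 cells/well, exposed to compounds plus 20 nM camptothecin for at least 48 h at 37 C; viability read as ATP content by CellTiter-Glo luminescence.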
HepG2 viability – qHTS for Inhibitors of TGF-b: Cytotox Counterscreen; HepG2 CAGA-GFP viability, ATP luminescence, 18 h; Potency, µM (top dose mostly 46.1 µM), for inactives: at the top dose activity change, negative = cytotoxicity, most hits filed as cytotoxic; AID 588856, 2011; hit rate 0.76% among 410,000; note: potency is the fitted concentration of half-maximal effect
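HepG2 CAGA-GFP cells (1000/well, DMEM with 1% FBS) received compound, then TGF-beta at 500 pg/mL final, and were incubated 18 hours at 37 degrees C. Viability was read by CellTiter-Glo luminescence. Media-only wells were set as complete cell-killing and DMSO as no toxicity.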
IL1B secr inh – qHTS for Inhibitors of Inflammasome Signaling: IL-1-beta AlphaLISA Primary Screen; THP-1 LPS/ATP IL-1B secretion, AlphaLISA, 16 h; stronger effect = lower value; activity change, % at 57.5 µM; hit rate 4.7% among 360,000; AID 743279, 2014; in the data active = activity change below about -50%; inconclusive = mostly about -30% to -49%; note: % is set by controls: 0 for no effect and ±100 for the full control effect
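Secreted IL-1B measured by AlphaLISA bead assay after 16 h compound exposure of THP-1 cells; compounds (final up to 57.5 uM) added 1 h before LPS (250 ng/mL) and ATP (1.25 mM) stimulation; lower signal means less secretion.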
* marks the source's active call; other numbers are inactive results; ? = inconclusive; · = not tested or not shown; ! = repeats disagree; [ ] = remark or other dose. Compounds with a hit are over-represented: about 19% of the library has one in this group of screens. Unless noted, calls come from the whole dose curve; as a rule, active = well fitted curve in the direction sought with a large enough effect; inconclusive = small, poorly fitted or top-dose-only effect, or another doubt; inactive = no such curve, though single readings can be large; an effect the other way counts as inactive or inconclusive.

SMILES | TDP1 block | TDP1 cell noCPT | TGFb inhibitor | TDP1 cell CPT | HepG2 viability | IL1B secr inh
CCC(=O)Nc1cccc(NC(=O)c2cccc([N+](=O)[O-])c2C)c1 | 5% | 23µM* | 0% | ? | -20% | 3
COC(=O)[C@@]12C[C@@H](CC(=O)NCCCCc3ccccc3)C(=O)N(Cc3ccc4c(c3)OCO4)C1=CCC(C)(C)C2 | · | 13µM* | · | ? | · | -76*
CC(=O)N1c2c(cc(Br)cc2S(=O)(=O)N2CCN(C(=O)c3ccco3)CC2)CC1C (stereo not drawn) | 0% | 18µM* | -10% | 21µM* | 7% | 0
COc1ccccc1-c1cc(C(=O)N/N=C\c2cnn(C)c2C)c2ccccc2n1 | 8% | ? | -34% | ? | -36% | 14
CC(C)=CCCC(C)CN1CCC(N2CCC(C(=O)N3CCCC3)CC2)CC1 (stereo not drawn) | -6% | 16µM* | -10% | ? | -31% | 0
COc1ccc(OC)c(CNS(=O)(=O)c2ccc3c(c2)CCCN3C(C)=O)c1 | 1% | ? | -13% | ? | -20% | ·
CCCCN(C=O)c1c(CC)nc2c(OCC(=O)c3ccc(F)cc3)cccn12 | · | ? | -2% | ? | -7% | 0
CNC(=S)N/N=C/c1ccccc1Cl | 2% | ? | 6% | ? | 4% | -50*
Cc1cccc(C)c1NC(=O)CSC(=O)c1sc2ccccc2c1Cl | 0% | -2% | -1% | 11% | -1% | ·
CCC1=C(OC(=O)N(CC)CC)N2C(=O)OC(=NCCOC)[C@]2(C)[C@H]2C1=CC[C@H]1C(=O)N(C)C(=O)[C@H]12 | 4% | · | · | · | · | ·
CCCCC(=O)Nc1ccc(Br)cn1 | -4% | -2% | -4% | 5% | -11% | -14
COc1ccc(C(=S)NCS(=O)(=O)c2ccc(C)cc2)cc1 | 11% | ? | ? | ? | -42% | -100*
Cc1ccc(S(=O)(=O)NNc2c3ccccc3nc3ccc(Cl)cc23)cc1 | · | 8.2µM* | 3% | 23µM* | 0% | -23
O=C(NCC1CCC2(CCN(Cc3cccc4cccnc34)CC2)O1)c1ccco1 (stereo not drawn) | · | -19% | · | -2% | · | ·
Cc1ccc(S(=O)(=O)NNc2ccccc2)cc1 | 13% | -1% | 20% | -21% | -9% | 14
O=C1CC2(CCN(C(=O)c3cccc(F)c3)CC2)Oc2ccccc21 | -7%[0.505 µM] | ? | -3% | -28% | 12% | -10
CCOc1cc(C)nc(NCCc2ccc(OC)c(OC)c2)n1 | 2% | 20µM* | -28% | ? | -2% | -57*
O=C(CCC(=O)c1ccc(Cl)s1)Nc1ncccc1O | -12% | 17% | -9% | -23% | 6% | 19
Fc1ccc(NC(=S)NC2CC3CCCC(C2)N3Cc2cccs2)cc1 (stereo not drawn) | 8% | -8% | 20% | 3% | 0% | ?
CCC(C)NC(=O)c1nn(-c2ccc(C)cc2)nc1CO (stereo not drawn) | 0% | -10% | -12% | 4% | -5% | ·
COc1ccc(CN2CCCC(c3nc(-c4ccncc4)ncc3-c3ccccc3)C2)c(OC)c1OC (stereo not drawn) | · | -13% | · | 6%[9.04 µM] | · | ·
O=C(N/N=C/c1ccc([N+](=O)[O-])s1)c1cccc(Br)c1 | -13% | 10µM* | ? | 9.2µM* | -43% | 1
Clc1cccc2sc(N3CCN(c4ccccc4)CC3)nc12 | 3% | 21µM* | -15% | 23µM* | -32% | 37
Cc1cc(SCC(=O)Nc2ccc(O)cc2)n2ncc(-c3ccccc3)c2n1 | 0% | -2% | 15% | -30% | -2% | -51*
COc1ccc(N2C(=O)N(Cc3ccc(C)cc3)c3ccccc3S2(=O)=O)cc1 | 1% | ? | -3% | ? | -14% | 9
SMILES | TDP1 block | TDP1 cell noCPT | TGFb inhibitor | TDP1 cell CPT | HepG2 viability | IL1B secr inh
Cc1cc(S(=O)(=O)N2CCCC2)ccc1OCC(=O)NC1CCCC1 | 1% | -22% | 10% | 1% | -3% | 14
CCN(CC)C(=O)[C@H]1C[C@H](CC(=O)NCCCOC)C(=O)N2CCc3c([nH]c4cc(-c5ccco5)ccc34)[C@]12C | 2%[56.1 µM] | 18µM* | -11% | 15µM* | -2% | 27
COc1ccc(CNC(=O)c2ccc(NC(=O)N3CCSc4ncccc43)cc2)cc1OC | 0% | -2% | 3% | -11% | 3% | ·
COc1ccccc1N1CCN(S(=O)(=O)c2ccc(F)c(C(=O)Nc3ccc(Cl)cc3C(F)(F)F)c2)CC1 | 3% | 21µM* | -6% | ? | -20% | ·
COc1ccc(N(CC(=O)NCCc2cccc(C)c2)S(=O)(=O)c2c(C)noc2C)cc1 | 5% | 18µM* | ? | ? | -19% | -16
COc1ccc(S(=O)(=O)N2CCOCC2)cc1NC(=O)c1cccc2c(=O)c(C)c(-c3ccccc3)oc12 | 0% | 5.2µM* | 15% | ? | -31% | -28
CC(=O)C(=Cc1cccc(C#N)c1)C(=O)c1ccccc1 | · | 16µM* | ? | 16µM* | -44% | -118*
Cc1cccc(N2C(=O)C(CC(=O)Nc3ccc(Cl)cc3)N(Cc3ccco3)C2=O)c1 (stereo not drawn) | 3% | ? | ? | ? | -34% | ·
COc1ccc(-c2c(-c3ccc(O)cc3O)n[nH]c2C)cc1OC | 5% | 18µM* | 29% | ? | -3% | 16
COc1ccc(C)cc1NC(=O)c1sc2nc(-c3ccc(F)cc3)cn2c1C | 2% | -10% | -3% | 0% | 18% | ·
COc1ccc(N(CC(=O)NCc2cccc(OC)c2)S(=O)(=O)c2c(C)noc2C)cc1 | 1% | -21% | 2% | -21% | 4% | 30
Cc1nnc(N2CCN(c3ccccc3F)CC2)c2c1nnn2Cc1ccccc1Cl | -5% | ? | 0% | 15µM* | 7% | ·
CCN(CC(=O)Nc1ccc(NC(C)=O)cc1)C(=O)c1cn(-c2ccccc2)nc1-c1cccs1 | 0% | ? | -7% | -20% | -10% | -10
CCOC(=O)[C@H]1[C@H]2COc3ccc(OC)cc3[C@H]2N2C(=O)CNC(=O)[C@@]12C | 1% | -23% | 3% | ? | 3% | 18
CC(C)c1ccc(NC(=O)c2cc(S(=O)(=O)NCc3ccccc3Cl)ccc2F)cc1 | 8% | 9.2µM* | ? | 6.5µM* | -82% | ·
COc1cc(Cl)c(S(=O)(=O)N2CCN(c3c(C)cccc3C)CC2)cc1Cl | 2% | · | 18% | · | -17% | ·
